Tgondii IFNg – T. gondii growth inhibition under IFN-gamma; Toxoplasma gondii growth in IFN-gamma-treated host cells; hits give low values; activity change, negative = inhibition, % (test concentration not listed); 69,000 tested, 3.8% active; AID 1259416; in the data active means activity change below about -70%, passing the limit was not always enough;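 further: host cells are HeLa cells infected with Toxoplasma gondii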
A number is an active result; - = inactive; ! = not active in a repeat. This excerpt belongs to a sample that is enriched for hits.

SMILES	Tgondii IFNg
CN(CCCc1cnn(C)c1)c1nc(-c2cccnc2)nc2c1cnn2C	-
CCN(C)c1ncnc2c1CCN(CC1CCOC1)CC2 (centres undefined)	-
COc1ccc(-c2cc(-c3ccc4ccccc4c3)n(C)c2-c2ccc(F)cc2)cc1	-93.6
CCOC(=O)c1sc2sc(C(=O)OCC)c(-c3ccco3)c2c1N	-
O=C(c1ccc(Cl)cc1)C1CCCN(C(=O)C#Cc2ccccc2)C1 (centres undefined)	-
CSc1ccc(NC(=O)N2CCC(c3nc(C(=O)N4CCCCC4)c(C)o3)CC2)cc1	-
Cn1c(=O)c2c(nc(CN3CCc4ccccc4C3)n2Cc2ccccc2F)n(C)c1=O	-79
Cc1ccc2c(c1)c1c3n2CCN=C3CCC1	-
COc1ccccc1NC(=O)Nc1ccc(-c2nc(-c3ccc(C)cc3)co2)cc1	-77.2
CC(C)(C)c1ccc(C(=O)N2NC(=Nc3ccccc3)SC2(C)C)cc1	-86.5
COc1ccccc1-c1nc(CN(c2ccccc2OC)S(=O)(=O)c2ccccc2C)c(C)o1	-
COc1ccccc1C(=O)Nc1ccc(-c2nc(Cn3cccn3)c(C)o2)cc1	-
O=C(Nc1ccccc1C(=O)N1CCOCC1)C1c2ccccc2Oc2ccccc21	-
CCc1c(C)[nH]n2c(=O)cc(Cc3ccc(F)cc3)nc12	-103
COC(=O)[C@@H]1C[C@@H](NC(=O)c2cc(C(C)C)[nH]n2)CN1C	-
c1cc(C2CCN(c3ncnc4c3CCNC4)CC2)ccn1	-
CN(C)CC1(O)CCCN(Cc2ccccc2OCC(=O)O)CC1 (centres undefined)	-
COCCCNC(=O)c1ccc(-c2nc(CN3CCc4ccccc43)c(C)o2)cc1	-
CC(=O)c1c(C)nn(CC(=O)N2Cc3cnc(C(C)(C)C)nc3C2)c1C	-
CCCC[C@H](NC(=O)[C@@H]1[C@@H]2[C@H](CN1C(=O)[C@@H](NC(=O)NC1(CS(=O)(=O)C(C)(C)C)CCCCC1)C(C)(C)C)C2(C)C)C(=O)C(=O)NC1CC1	-
O=C(Nc1cccc(-n2cnnn2)c1)c1ccccc1	-
CC[C@@H]1C[C@H](C(F)(F)F)n2nc(C3CCN(C(=O)c4cc(C(C)C)on4)C3)cc2N1 (some centres undefined)	-
COC(=O)[C@@H]1C[C@H](NC(=O)Cc2ccc(OC)c(C)c2)CN1C	-
CCCNC(=O)N1CC2(CCN(S(=O)(=O)c3ccccc3)CC2)c2c(n(C)c3cc(OC)ccc23)[C@H]1CO	-
O=C(O)c1cc(C2CC2)nc2ccc(-c3cccc4c3CCNC4)cc12	-
SMILES	Tgondii IFNg
Cc1c(Cl)cccc1NC(=O)Cn1c(=O)cc(C(=O)N2CCc3ccccc3C2)c2ccccc21	-
O=C(C1CCOCC1)N1CCO[C@@H]2[C@H]1CC[C@H]2Oc1ccccn1	-
CC(C)C[C@H](NC(=O)[C@@H](NC(=O)c1cccc(-c2ccccc2)n1)[C@@H](C)O)B(O)O	-
Clc1ccc(SCc2csc(-c3ccno3)n2)cc1	-
Cn1ncc2c(Sc3ccc(Cl)cc3)ncnc21	-
CCS(=O)(=O)N1CCOC2(COCCN(c3cncnc3)C2)C1 (centres undefined)	-
CC1=C(C(=O)Nc2ccc(Cc3ccncc3)cc2)C2(CCN(C(C)C)CC2)OC1=O	-
CCS(=O)(=O)N1CCN(c2nccc(N3CCCC(O)C3)n2)CC1 (centres undefined)	-
Cc1cc(F)ccc1NC(=O)c1c(O)c2ccccc2n(-c2ccccc2)c1=O	-
CC1CCN(S(=O)(=O)c2ccc3c(c2)CCC(=O)N3CC(=O)NCc2ccc3c(c2)OCO3)CC1	-
CCS(=O)(=O)N1CCCn2nnc(Cn3cccc3)c2C1	-
c1ccc(COCCN2CCCN3CCC[C@H]3C2)cc1	-
Cc1ccc(NC(=O)N2CCC(c3nc(C(=O)N4CCCC4)c(C)o3)CC2)c(C)c1	-77.4
CC(C)C[C@@H](C(=O)N[C@H](C(=O)OC1CCCC1)c1ccccc1)[C@H](O)C(=O)NO	-85
Cc1onc(-c2c(Cl)cccc2Cl)c1C(=O)NC(=S)Nc1ccccc1	-72.6
N#Cc1cccc(C#N)c1Oc1ccc(NS(=O)(=O)c2ccc(F)cc2F)cc1	-
Cc1ccc(N2Cc3ncn(CC(C)C)c3C(C(=O)O)C2)nn1 (centres undefined)	-
CC(C)CNC(=O)[C@H]1C[C@H]2CN(Cc3cccc(Cl)c3)C[C@H]1O2	-
O=C1Cc2cc(N3CC(C(=O)O)CC3=O)ccc2N1 (centres undefined)	-
Cc1ccc(C(=O)NCCc2sc(-c3cccc(F)c3)nc2C)cc1	-
CN1CCN(CC#N)C(=O)C12CCN(Cc1nccs1)CC2	-
CCN1C(=O)CCc2cc(C(=O)NC3CCCCC3)ccc21	-
Cc1nc(COC[C@]23CCC[C@@H]2CN(C(=O)N(C)C)C3)cs1	-
CO[C@@H]1CN(C)C(=O)c2cc(NC(=O)C3CCCCC3)ccc2OC[C@@H](C)N(Cc2cccnc2)C[C@H]1C	-
O=C(CN1C(=O)CCc2cc(Br)ccc21)Nc1ccc2c(c1)OCO2	-
SMILES	Tgondii IFNg
Cc1ccc(Cl)cc1N1CCN(CCNS(=O)(=O)c2ccc3[nH]c(=O)ccc3c2)CC1	-
CCNC(=O)[C@@H]1C[C@@H](N)CN1C(=O)c1ccc(Cn2ccc3ccccc32)o1	-
Nc1sc(=S)nc2sc3c(c12)CCC3	-
CCN(CC)c1nc2nonc2nc1Nc1cccc(Br)c1	-112
CC[C@H]1N(S(=O)(=O)c2cn(C)cn2)CCC[C@@]12CCC(=O)N2	-
CCc1cc(=O)oc2cc(OC(C)C(=O)N3CCCn4cncc4C3)ccc12 (centres undefined)	-
Cc1oc(-c2ccc(Cl)cc2)nc1CN1CCCC(C(=O)NC2CCCCCC2)C1 (centres undefined)	-99
CC(=O)OCC1CCN(c2ncccc2C(=O)NCCCn2ccnc2)CC1	-
CN1CCCC(CN2CCN(Cc3cc4n(n3)CCNC4)CC2)C1 (centres undefined)	-
CC1CCN(S(=O)(=O)c2ccc3c(c2)CCC(=O)N3CC(=O)Nc2cccc(F)c2)CC1	-
COCC(=O)N1CCn2c(CN3CCN(C)CC3)cnc2C1	-
Cc1ccc2c(c1)NC1(CCN(S(=O)(=O)c3ccc(C)c(C)c3)CC1)c1cccn1-2	-
COc1ccc(Cl)cc1CNCc1ccc2c(c1)OCO2	-
O=C(Nc1ccc(F)cc1Cl)c1c(O)c2cccnc2n(-c2ccc(F)cc2)c1=O	-
O=C(CN1C(=O)CCc2cc(S(=O)(=O)N3CCCCC3)ccc21)NC1CCCc2ccccc21 (centres undefined)	-
C[C@]12CC[C@@H]3c4ccc(O)cc4C[C@@H](CCCCCCCCCS(=O)CCCC(F)(F)C(F)(F)F)[C@H]3[C@@H]1CC[C@@H]2O (some centres undefined)	-78
CCOC(=O)c1ccc(NC(=O)N2CCC3(CC2)c2cccn2-c2ccc(C)cc2N3CC)cc1	-
Cn1ncc2c3ccccc3n(CC(=O)N3CCN(c4ccccn4)CC3)c2c1=O	-
O=C(COC(=O)c1cc2ccccc2oc1=O)c1ccc(Br)cc1	-
CCOc1ccc(-c2ccccc2NC(=O)COC)cc1	-
CS(=O)(=O)N(CCCC(=O)NCc1ccco1)c1cc(Cl)ccc1Cl	-
COc1cc(C(=O)Oc2ccc(C3CCCCC3)cc2)cc(OC)c1OC	-94
OCCN1CCN(CCCN2c3ccccc3Sc3ccc(C(F)(F)F)cc32)CC1	-96.8!
COCCN1C(=O)CCc2cc(NS(=O)(=O)c3ccc(F)c(C)c3)ccc21	-
CC1(C)CCc2cc(-c3ccn[nH]3)ccc2O1	-
Cn1c(Nc2ccc(C(F)(F)F)cc2)nc2cc(Oc3ccnc(-c4ncc(C(F)(F)F)[nH]4)c3)ccc21	-73
